Laboratory results from PMC5540273 (PLoS ONE, 2017).

What follows are compounds tested on PHKG1. Details: concentration: 1 μM, replicates: in singlicate; n = 1.
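Also: KINOMEscan kinase panel screen.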

| Structure (SMILES) | %Inh [%] |
| --- | --- |
| FC(F)(F)c1ccc(/C=C/c2cncnc2Nc2ccc3[nH]c(Cc4ccccc4)nc3c2)cc1 [GW709199] | 43 |
| O=C(Nc1cccc(-c2nn3ccccc3c2-c2ccnc(Nc3cccc(F)c3)n2)c1)c1c(F)ccc(F)c1Cl [GSK357952] | 0 |
| O=C(Nc1ccccc1F)NC1CCN(c2ccnc(Nc3ccc(F)cc3)n2)CC1 [GSK1379800] | 0 |
| Cc1occc1-c1ncc(OC[C@@H](N)Cc2c[nH]c3ccccc23)cc1-c1ccc2[nH]nc(C)c2c1.O=C(O)C(F)(F)F [GSK682037] | 0 |
| C[C@@H]1CC[C@@H](C(=O)Nc2ccccc2)CN1c1cc(-c2ccc3c(N)n[nH]c3c2)nc(N)n1 [GSK2286062] | 0 |
| Cl.NC(=O)c1cccc(Nc2nccc(Nc3ccc(Oc4c(Cl)cccc4Cl)c(Cl)c3)n2)c1 [GW659009] | 0 |
| Cc1ccc(C(=O)Nc2ccc(Nc3ccnc4cc(-c5nccs5)ccc34)cc2O)cc1.Cl [GW494702] | 4 |
| CNC(=O)c1ccccc1Nc1nc(Nc2ccc(N3CCOCC3)cc2)ncc1Cl.Cl [GSK1576028] | 84 |
| COc1cc(Nc2nccc(-c3c(-c4cccc(NC(=O)c5c(F)cccc5F)c4)nn4ccccc34)n2)cc(OC)c1OC [GSK323521] | 4 |
| Nc1ncnc2c1nc(-c1ccccc1)n2-c1ccccc1 [SKF-97293] | 17 |
| Fc1ccc(-c2ncn(C3CCNCC3)c2-c2ccnc(Oc3ccc(-c4ccccc4)cc3)n2)cc1 [SB-245391] | 0 |
| Cl.Cl.NCC(NCc1ccc(-c2ccnc3[nH]ccc23)s1)c1ccccc1 (centres unmarked) [GSK1321565] | 19 |
| CC(=O)N1CCN(c2ccc(Nc3nccc(-c4sc(C(C)C)nc4-c4cccc(NS(=O)(=O)c5cccc(Cl)c5)c4)n3)cn2)CC1 [GSK1660437] | 0 |
| COc1ccc(Nc2nccc(N3CCC(NC(=O)Nc4cccc(OC)c4)C3)n2)cc1 (centres unmarked) [GSK1379742] | 17 |
| Cl.Cl.NCC(NC(=O)c1cc(-c2ccccc2)c(-c2ccnc3[nH]ccc23)s1)c1ccccc1 (centres unmarked) [GSK1321561] | 0 |
| O=C(Nc1n[nH]c2cc(-c3ccoc3)ccc12)C1CC1 [SB-738481] | 0 |

| Structure (SMILES) | %Inh [%] |
| --- | --- |
| Cl.c1ccc(-c2ccc3c(Nc4ccc5[nH]ccc5c4)ccnc3c2)nc1 [GW440138] | 0 |
| COc1cc(Nc2nccc(-c3c(-c4cccc(NC(=O)c5c(F)cccc5F)c4)nn4ncccc34)n2)cc(OC)c1OC [GSK327238] | 0 |
| CCCCc1nn2ncccc2c1-c1ccnc(Nc2ccc(N3CCN(C)CC3)cc2)n1 [GW684941] | 20 |
| Nc1ncc(-c2ccc3nccc(-c4ccncc4)c3c2)cc1S(=O)(=O)N1CCOCC1 [GSK1627798] | 0 |
| Cc1ccc(S(=O)(=O)Nc2ccc(Nc3nccc(Nc4cccc5[nH]ncc45)n3)cc2)cc1 [GSK581271] | 0 |
| COc1ccc(Nc2nccc(NCCNC(=O)c3cc4ccccc4s3)n2)cc1 [GSK1379896] | 0 |
| NCCCC(NC(=O)c1cc(Br)c(-c2ccnc3[nH]ccc23)s1)c1ccccc1.O=C(O)C(F)(F)F.O=C(O)C(F)(F)F (centres unmarked) [GSK1287544] | 0 |
| CC(C)c1nc(-c2cccc(NS(=O)(=O)c3c(F)cccc3F)c2F)c(-c2ccnc(Nc3ccc(N4CCOCC4)nc3)n2)s1 [GSK2008607] | 0 |
| O=C(NC1CCN(c2ccnc(Nc3ccc(F)cc3)n2)C1)c1cc2ccccc2s1 (centres unmarked) [GSK1379716] | 19 |
| Nc1ncc(-c2cccnc2)c2scc(-c3ccc4c(c3)CCN4C(=O)Cc3ccccc3)c12 [GSK683281] | 18 |
| CC(C)(C)c1ccc2nccc(Nc3cccc(O)c3)c2c1 [GW856795] | 0 |
| COc1cccc(C2=C(Nc3ccc(Cl)c(C(=O)O)c3)C(=O)NC2=O)c1 [SB-390769] | 0 |
| Cc1ccc(F)c(C(=O)Nc2cccc(-c3nn4ccccc4c3-c3ccnc(Nc4cccc(F)c4)n3)c2)c1F [GSK361061] | 14 |
| O=C(Nc1n[nH]c2nc(-c3ccc(O)cc3)ccc12)C1CC1 [SB-710363] | 5 |
| c1ccc(-c2n[nH]cc2Nc2ccnc3ccccc23)nc1 [GW694077] | 0 |
| CCn1c(-c2nonc2N)nc2c(C#CC(C)(C)O)ncc(OCCCCN)c21.O=C(O)C(F)(F)F.O=C(O)C(F)(F)F [GSK507274] | 5 |
